# SARS PLpro yeast – inhibitors of SARS-CoV papain-like protease in yeast; AID 485353; S. cerevisiae expressing SARS-CoV PLpro, growth rescue; Potency, µM (highest dose often 32.9 µM), actives largely listed as activators; hit rate 0.19% among 330,000; calls by dose curve; also: nearly all actives have a fitted effect of over 55% in size
# NS1 function inh – inhibitors of influenza NS1 protein function | Potency, µM (doses to about 46.1 µM) | AID 2326 | hit rate 0.4% among 270,000; calls by dose curve; also: actives are rising curves; nearly all actives have a fitted effect of over 50% in size
#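 Compounds were scored for reversing the slow growth caused by influenza A NS1 in S. cerevisiae, measured by optical density at 600 nm. Assay medium contained 2% galactose at pH 6.0; NS1-free yeast of the same strain were the positive control.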
# Pf growth 48h – P. falciparum growth inhibition at 48 hours (one generation); P. falciparum luciferase growth in erythrocytes, 48 h; Potency, µM (series often up to 28.7 µM), actives largely listed as inhibitors; hit rate 5.9% among 310,000; AID 504832
#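 Read-out is firefly luciferase luminescence from an integrated reporter in P. falciparum, so falling signal marks reduced parasite growth. Infected erythrocytes were at 2% hematocrit and 0.1% parasitemia (final) in Albumax-supplemented RPMI 1640.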
# Pf growth 96h – inhibits malaria parasite growth, 96 h. P. falciparum luciferase reporter growth, 96 h. hit rate 6.9% among 320,000. Potency, µM (doses to about 28.7 µM), hits mostly inhibitors. AID 504834
#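 Cell-based qHTS: luciferase-tagged P. falciparum in erythrocytes (2% hematocrit, 0.05% parasitemia final) incubated with compounds for 96 hours, 37 C, 5% CO2; luciferase detection reagent then added and luminescence measured.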
# A number is an active result; - = inactive; ? = inconclusive; . = not tested or not shown; [ ] = remark or other dose. Rows were chosen to be rich in hits. Some 10% of all compounds tested hit in one or more screens of this group. Unless noted, calls follow the shape of the dose curve; as a rule, active = well fitted inhibition curve with a large enough effect; inconclusive = small, poorly fitted or top-dose-only effect, or another doubt; inactive = no such curve, though single readings can be large or run the other way.
SMILES,SARS PLpro yeast,NS1 function inh,Pf growth 48h,Pf growth 96h
Cc1ccc(OCC(=O)Nc2ccccc2N2CCCC2)c(C)c1,-,-,12µM,-[5.75 µM]
CCCCn1c(-c2ccc(Br)cc2F)nc2c1c(=O)[nH]c(=O)n2CC(C)C,-,-,10.4µM,?
O=C(c1ccc2ccccc2c1)C1CCCN(C(=O)c2cccnc2)C1 (stereo unspecified),-,-,-,-
COc1ccccc1CN(CC(=O)NCc1ccc(F)cc1)C(=O)c1csnn1,-,-,-,-
Cc1ccc(C(C(=O)NC2CCCCC2)N(C(=O)Cc2c[nH]c3ccccc23)c2ccccc2)o1 (stereo unspecified),-,-,9.28µM,?
CC1(C)CC(=O)C2=C(C1)N(CCN1CCOCC1)C1=C(C(=O)CC(C)(C)C1)C2c1ccc(Cl)c([N+](=O)[O-])c1,-,-,?,-
CCO[C@H]1OC(C(=O)N2CCCCCCC2)=C[C@@H](c2csc3ccccc23)[C@@H]1CCCO,-,-,-,?
CCN(CC)S(=O)(=O)c1ccc(-c2nnc(SCC(=O)Nc3nc(C)cs3)o2)cc1,-,-,.,-
COc1cccc(-n2nnc3c(=O)n(Cc4cccc(F)c4)cnc32)c1,-,-,-,?
CCC1CN(S(=O)(=O)c2ccc3c(c2)NC(=O)CC(=O)N3)c2cc(Cl)ccc2O1 (stereo unspecified),-,-,2.1µM,?
CCOC(=O)Nc1ccc2nc(Sc3ccc(Cl)cc3)sc2c1,-,-,9.3µM,15µM
CCO[C@@H]1OC(C(=O)N2CCOCC2)=C[C@H](c2ccccc2)[C@H]1CCCO,-,-,?,?
COCCNC(=O)c1ccc(Cl)c(S(=O)(=O)Nc2cccc(C)c2C)c1,-,-,-,-
O=C(Nc1cccc(OCC(=O)N2CCOCC2)c1)c1cccc([N+](=O)[O-])c1,-,-,-,7.4µM
Cc1c(OC(C)C(=O)NCC(O)c2ccccc2)ccc2c3c(c(=O)oc12)CCC3 (stereo unspecified),-,-,13.1µM,10.4µM
COc1ccc(Cn2nnc(C(=O)Nc3ccc4c(c3)OCCO4)c2N)cc1Br,-,-,-,12µM
Cc1ccc(N(CC(=O)NC2CCCC2)C(=O)c2nsc(Cl)c2Cl)cc1,-,-,-,?
CCOC(=O)c1c(NC(=O)CSc2nncs2)sc(C)c1-c1ccccc1,-,-,-,?
O=C(O)CCN1C(=O)C2C3C=CC(C2C1=O)C1C(=O)N(CCC(=O)O)C(=O)C31 (stereo unspecified),-,-,-,-
COc1ccc2cc(CN(CC3CCCO3)C(=S)NCc3ccco3)c(=O)[nH]c2c1 (stereo unspecified),-,-,9.3µM,-
CCN(C(=O)CN1C(=O)/C(=C/c2ccccc2F)SC1=S)C1CCS(=O)(=O)C1 (stereo unspecified),-,-,-,?
CC(C)C[C@H](NC(=O)C1CC(=O)N(c2ccc3c(c2)OCCO3)C1)C(=O)N1CCCCC1 (stereo partly specified),-,-,?,-
Cc1ccc(Cl)cc1NC(=O)C(=O)N/N=C/c1ccc2c(c1)OCO2,-,-,-,?
OCCNc1nc2nonc2nc1NCCO,-,.,-,-
COc1ccc(O)c(/C=N/NS(=O)(=O)c2ccc(C)cc2)c1,-,-,-,?
SMILES,SARS PLpro yeast,NS1 function inh,Pf growth 48h,Pf growth 96h
Cc1ccc(S(=O)(=O)N2CCC[C@H]2C(=O)OCC(=O)Nc2ccc3c(c2)OCO3)cc1,-,.,.,.
O=C(c1ccc(CS(=O)(=O)c2ccccc2)o1)N1CCOCC1,-,-,.,11.7µM
CC(Sc1nnc(-c2ccccc2)c(-c2ccccc2)n1)C(=O)N1CCc2ccccc21 (stereo unspecified),-,-,-,7.38µM
Cc1ccccc1C(=O)Nc1nnc(SCC(=O)NCc2ccco2)s1,-,-,-,-
O=C1C(Nc2ccccc2)=C/C(=N/S(=O)(=O)c2cccs2)c2ccccc21,-,-,0.52µM,0.52µM
O=C1C=C(c2ccc(F)cc2OCc2ccccc2)C[C@@H](c2ccc(F)cc2)C1,-,.,-,?
O=C(NC1CCCC1)c1cccc(Cl)c1,-,.,-,-
COCCn1nnnc1CN(CCc1ccccc1)Cc1cc2ccc(C)cc2[nH]c1=O,-,-,?,10.4µM
S=P(N1CC1)(N1CC1)N1CC1,.,.,-,-
CC(=O)N1c2ccc(S(=O)(=O)NCCC(=O)N3CCC(C)CC3)cc2CC1C (stereo unspecified),-,-,-,-
CCN(CC)S(=O)(=O)c1ccc(NC(=S)Nc2ccc(F)cc2)cc1,-,-,-,-
O=C(Cc1cccc(NC(=O)C2CCN(C(=O)C3CCCCC3)CC2)c1)Nc1cccc(C(=O)N2CCCC2)c1,-,.,13µM,10µM
Cc1n(Cc2ccccc2)c2ccccc2[n+]1Cc1ccccc1,-,-,1.31µM,-
Oc1ccc(Br)cc1-c1cc(-c2ccccc2F)[nH]n1,-,-,9.3µM,-[5.75 µM]
O=C(Nc1nc2n(n1)C(c1ccccc1)CC(c1ccc(Cl)cc1)N2)c1ccco1 (stereo unspecified),-,-,13µM,?
Cc1ccc(N=C(NOCc2ccc(Cl)cc2Cl)c2nonc2N)c(C)c1,-,-,.,12µM

# Screening results as filed in PubChem.
